Screens (PubChem)
Compounds with a hit are over-represented: about 4.6% of the library has one in this group of screens.
tim23-1 inh: growth inhibitors of tim23-1 mutant yeast, primary screen, luminescence, uHTS | S. cerevisiae tim23-1 growth, BacTiter-Glo luminescence, 24 h | inhibition, % at 20 µM | 1.3% of 330,000 active | AID 463212, 2010;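 active = growth inhibition of the mutant yeast at or above 50%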;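 note: temperature-sensitive mutant grown at 25 °C; plate controls were DMSO-treated mutant yeast for no effect and medium wells lacking yeast for full effect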
TIM10 inh: growth inhibitors of isogenic TIM10 control yeast, primary screen, counter-screen for tim10-1 yeast inhibitor project, luminescence, uHTS | inhibition, % at 10 µM | 1.4% of 330,000 active | S. cerevisiae TIM10 strain growth, BacTiter-Glo luminescence, 24 h;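 active = inhibition of 40% or more at the single tested concentration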;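 note: wild-type TIM10 isogenic control strain grown at permissive 25 °C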
NALP3 yeast inh: NALP3 inflammasome inhibitors in reconstituted yeast, primary screen, luminescence, uHTS; Yeast reconstituted NLRP3/ASC/caspase-1, beta-gal luminescence, 24 h; inhibition, % at 10 µM; 0.39% of 330,000 active;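 active = inhibition of 50% or more; inactive = inhibition below 50%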;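 note: plate controls were induced DMSO wells for no effect and uninduced yeast grown without galactose for full effect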
PfHsp90 yeast 2: growth inhibition of PfHsp90-expressing yeast, primary screen, antimalarial PfHsp90 inhibitor project, S. cerevisiae, BacTiter-Glo luminescence, single point, set 2; 0.32% of 310,000 active; AID 504621, 2011; BacTiter-Glo ATP, 48 h; yeast lacking PDR1 and PDR3 efflux regulators; inhibition, % at 9.4 µM;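 active = every replicate shows inhibition above about 80%, whatever the replicate mean, limit read from the data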;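 note: 0% = DMSO neutral controls and 100% = 20 µM radicicol positive controls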
SKKanGAS inh: S. pyogenes SKKanGAS growth inhibitors in kanamycin, primary screen, streptokinase expression inhibitor project, SKKanGAS strain, BacTiter-Glo luminescence | 6 h | 1.3% of 300,000 active | inhibition, % at 7.5 µM;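 active = mean replicate score, as percent of positive control median, at least 50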;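 note: strain carries kanamycin resistance gene driven by streptokinase promoter and grows in 40 µg/ml kanamycin; loss of luminescence reflects streptokinase promoter inhibition or plain growth inhibition; 0% = median of DMSO wells and 100% = positive control at its reference dose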
tim10-1 inh: growth inhibitors of tim10-1 mutant yeast, primary screen, luminescence, uHTS. S. cerevisiae tim10-1 ts strain growth, BacTiter-Glo, 24 h. inhibition, % at 20 µM. 2.2% of 330,000 active. AID 463190, 2010;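 active = inhibition of at least 40%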;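 note: mutant grown at 25 °C; 0% = DMSO wells with yeast and 100% = wells holding no yeast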
The depositor's hits bear a star; / = no result given.

SMILES	tim23-1 inh	TIM10 inh	NALP3 yeast inh	PfHsp90 yeast 2	SKKanGAS inh	tim10-1 inh
CCC1CCCCN1S(=O)(=O)c1ccc(C(=O)Nc2nnc(C3CC3)o2)cc1 (centres undefined)	29	28	-5	-11	60*	40
O=C(NCCCc1nc2ccccc2[nH]1)c1cccs1	6	-5	4	-21	5	-2
CCCCN1C(=O)NC(NC(=O)c2ccco2)(C(F)(F)F)C1=O (centres undefined)	8	-1	2	7	5	14
O=C(CNCc1cccs1)Nc1ccc(N2CCCCCC2)cc1	35	0	35	8	-5	11
O=C(Oc1ccccc1Cl)C1CCN(C(=O)c2ccc(F)cc2)CC1	36	6	27	11	-11	23
CC(C(=O)Nc1ccc(F)cc1Cl)N1CCN(S(=O)(=O)c2cccs2)CC1 (centres undefined)	28	-15	14	8	/	-19
CC(=O)N[C@H]1[C@H](Oc2ccc3c(c2)CCC2C3CC[C@]3(C)C(=O)CCC23)O[C@H](CO)[C@@H](O)[C@@H]1O (some centres undefined)	8	7	30	8	-2	-4
O=c1c2cc(-c3ccccc3)sc2nc2n1CCC2	20	22	50	/	50*	8
CCOC(=O)c1ccc(NC(=O)COc2ccc(CNC3CCCCC3)cc2OC)cc1	5	-15	19	-18	4	-14
O=C(COC(=O)c1cc(S(=O)(=O)Nc2ccccc2Cl)ccc1O)Nc1ccc(F)c(F)c1F	-7	-8	7	-26	/	-10
COC(=O)c1ccccc1S(=O)(=O)NNC(=O)c1ccccc1-n1cccc1	4	-4	-11	-3	-1	-4
O=C(Nc1nnc(-c2cccs2)o1)c1cc(-c2ccccc2)nc2ccccc12	10	10	11	-77	92*	28
Cc1ccc(NC(=O)CN2C(=O)S/C(=C/c3ccc(-c4cc(C(=O)O)ccc4C)o3)C2=O)cc1C	12	1	-1	-19	85*	24
Cc1ccc(-c2c(C(=O)N/N=C/c3c[nH]c4ccccc34)nnn2-c2nonc2N)cc1	12	24	8	-5	4	10
CC1(C)N=C(N)N=C(N)N1c1ccc(OCCCOc2ccccc2)c(Cl)c1	/	/	/	-4	111*	/
O=C(CCc1ccccc1)NC(c1cccs1)c1cc(Cl)c2cccnc2c1O (centres undefined)	/	/	/	101*	67*	/
CCc1ccc(C(=O)Nc2nc3ccccc3[nH]2)cc1	8	19	22	8	63*	0
Cc1cccc(C2(c3cccc(C)c3)CC2C(=O)Nc2ccc([N+](=O)[O-])cc2O)c1 (centres undefined)	11	15	16	-3	72*	11
COc1ccc(Oc2coc3cc(OC(=O)c4cccs4)ccc3c2=O)cc1	-4	16	-11	-22	-1	15
Cc1cc(Cl)ccc1OCCCC(=O)Nc1ccc(S(=O)(=O)Nc2ncccn2)cc1	4	10	19	-58	14	-7
Nc1nc(CN2CCN(c3ccc(F)cc3)CC2)nc(N2CCCc3ccccc32)n1	38	20	18	/	84*	38
CC1(C)CC(=O)C(C2C3=C(CC(C)(C)CC3=O)Oc3c(Br)cc(Br)cc32)=C(O)C1 (centres undefined)	4	16	6	28	56*	15
CN(C)/C=C(\C=N\OCc1ccc(Cl)cc1Cl)C(=O)Nc1ccc(Cl)c(Cl)c1	10	8	-11	-4	113*	37
CC1(C)S[C@@H]2[C@H](NC(=O)COc3ccccc3)C(=O)N2C1C(=O)OCc1cc2ccccc2n1S(=O)(=O)c1ccccc1 (some centres undefined)	/	/	/	/	78*	/
CNC(CC(C)C)C(=O)NC1C(=O)NC(CC(N)=O)C(=O)NC2C(=O)NC3C(=O)NC(C(=O)NC(C(=O)O)c4cc(O)cc(O)c4-c4cc3ccc4O)C(O)c3ccc(c(Cl)c3)Oc3cc2cc(c3OC2OC(CO)C(O)C(O)C2OC2CC(C)(N)C(O)C(C)O2)Oc2ccc(cc2Cl)C1O (centres undefined)	/	/	/	-8	102*	/
SMILES	tim23-1 inh	TIM10 inh	NALP3 yeast inh	PfHsp90 yeast 2	SKKanGAS inh	tim10-1 inh
O=C(Nc1ccc(-c2csc(Nc3cccc(C(F)(F)F)c3)n2)cc1)c1cc([N+](=O)[O-])cc(C(F)(F)F)c1	19	5	10	3	53*	15
Cc1ccc(-c2onc3ccc(C(=O)/C=C/N(C)C)cc23)cc1	27	22	2	119*	16	36
COc1ccc(C(C(=O)NC2CCCCC2)N(C(=O)CCl)c2ccc(Cl)cc2)cc1 (centres undefined)	17	19	1	19	-7	21
COc1ccc(NC(=O)c2ccc(CN3CCN(c4ccccc4)CC3)cc2)cc1OC	17	4	17	4	/	28
Cc1ccc2cc(C#N)c(N3CCCN(C(=S)NCCCN(C)C)CC3)nc2c1	4	-2	23	2	4	4
CCCCOC(=O)c1ccc(NC(=S)N2CCN(c3ncc4c(=O)c(C(=O)O)cn(CC)c4n3)CC2)cc1	5	-9	0	34	92*	-4
CN1CCN(C(=S)c2cn(Cc3ccc(F)cc3)c3ccccc23)CC1	18	-2	21	14	-4	3
O=C(CNC(=O)c1ccccc1F)OCc1nc2ccccc2s1	-5	-34	-4	-15	0	1
Cc1cc(=O)[nH]c(SCC(=O)Nc2ccc(Br)cc2)c1C#N	24	-2	6	8	55*	7
COc1cc(C(C(=O)NC2CCCC2)N(C(=O)Cc2cccs2)C2CC2)cc(OC)c1OC (centres undefined)	4	-1	19	-2	1	7
O=S(=O)(Nc1nccs1)c1ccc(NS(=O)(=O)c2c(F)cc(F)c(Cl)c2F)cc1	-3	-2	16	/	/	-14
CC(C)OC(=O)c1c(NS(=O)(=O)c2ccccc2)sc2c1CCCC2	10	23	5	3	97*	36
Cc1cc(Br)c(Oc2cc(NN3CCCCC3)c([N+](=O)[O-])cc2[N+](=O)[O-])c(Br)c1	/	/	/	-12	/	/
Cc1c(Cl)ccc2c(C(=O)Nc3cc(C(C)(C)C)on3)cc(-c3ccccn3)nc12	13	7	7	6	62*	-11
O=C1C=C(Nc2ccccc2)c2ccccc2C1=O	16	21	7	-8	68*	24
COc1cc(OC)cc(C(=O)Nc2nnc(NC(=S)Nc3ccccc3)s2)c1	9	20	18	7	52*	18
O=C(Cn1c(S(=O)(=O)Cc2ccccc2)nc2ccccc21)N1CCCCC1	5	4	13	-5	-1	21
CCC(C)n1ncn(-c2ccc(N3CCN(c4ccc(OCC5COC(Cn6cncn6)(c6ccc(Cl)cc6Cl)O5)cc4)CC3)cc2)c1=O (centres undefined)	-174	-92	28	92*	22	-80
FC(F)(F)c1cnc(-c2cnc(-c3ccccn3)nc2)c(Cl)c1	4	-3	26	-35	56*	-12
Cc1ccnc(NS(=O)(=O)c2ccc(NC(=O)c3ccc4c(c3)OCCO4)cc2)n1	6	22	10	5	1	11
COc1ccc(-n2ncc(C(C)NS(=O)(=O)c3cccs3)c2C)cc1 (centres undefined)	14	10	7	15	-6	10
Cc1occc1C(=O)NNC(=S)NC(=O)COc1ccc(Cl)cc1Cl	33	1	25	2	78*	11
Cc1c(C)n(Cc2ccc(F)cc2)c2ccc(C(=O)NCCN3CCOCC3)cc12	-15	-1	11	18	0	-7
